Measured values from PubChem BioAssay AID1159580 (chemical genetic matrix, 2015).
Screen size: about 5,500 compounds; about 2,000 (36%) were called active. Roughly 18% stayed inconclusive and do not appear here. No stated cut-off is given here; in the data, active means normalized growth mostly below about 0.91 (no sharp cut-off); inconclusive means no clear call, values can overlap the other calls; inactive means mostly above about 0.92. This is one part of the list.

Assay: chemical genetic growth profiling, strain panel (AID 1159580);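 further: tested at 20 µM; growth read once vehicle control cultures reached saturation at 30 °C; 1 = growth at the plate median or of vehicle wells; lower values mean less growth of the strain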
Conditions: S. cerevisiae deletion strains, growth OD

Measured: normalized growth

COc1cc(O)cc(/C=C/c2ccccc2)c1
active: locus YBR021W, strain FUR4, hits give low values 0.833 | locus YCL029C, strain bik1, hits give low values 0.9 | locus YDL035C, strain GPR1, hits give low values 0.665 | locus YDL074C, strain BRE1, hits give low values 0.61 | locus YDL101C, strain DUN1, hits give low values 0.835 | locus YDL134C, strain PPH21, hits give low values 0.697 | locus YDL185W, strain tfp1, hits give low values 0.881 | locus YDL192W, strain arf1, hits give low values 0.692 | locus YDR101C, strain arx1, hits give low values 0.858 | locus YDR162C, strain NBP2, hits give low values 0.618 | locus YDR318W, strain mcm21, hits give low values 0.805 | locus YDR502C, strain sam2, hits give low values 0.748 | locus YEL061C, strain CIN8, hits give low values 0.856 | locus YER110C, hits give low values 0.866 | locus YER155C, strain BEM2, hits give low values 0.753 | locus YGL078C, strain dbp3, hits give low values 0.765 | locus YGL086W, strain mad1, hits give low values 0.803 | locus YGL248W, strain PDE1, hits give low values 0.748 | locus YGR135W, strain pre9, hits give low values 0.713 | locus YGR252W, strain gcn5, hits give low values 0.519 | locus YHR030C, strain SLT2, hits give low values 0.795 | locus YHR079C, strain IRE1 (second series), hits give low values 0.89 | locus YHR129C, strain ARP1, hits give low values 0.768 | locus YHR200W, strain rpn10, hits give low values 0.907 | locus YIL066C, strain RNR3, hits give low values 0.859 | locus YIR030C, strain dcg1, hits give low values 0.907 | locus YJL095W, strain BCK1, hits give low values 0.46 | locus YJL187C, strain SWE1 (second series), hits give low values 0.721 | locus YJR043C, strain POL32, hits give low values 0.85 | locus YKL009W, strain mrt4, hits give low values 0.742 | locus YKL085W, strain MDH1 (second series), hits give low values 0.913 | locus YKL085W, strain MDH1, hits give low values 0.913 | locus YKL190W, strain CNB1, hits give low values 0.839 | locus YKR001C, strain vps1, hits give low values 0.425 | locus YLR039C, strain RIC1, hits give low values 0.507 | locus YLR058C, strain SHM2, hits give low values 0.784 | locus YLR262C, strain YPT6, hits give low values 0.381 | locus YLR330W, strain CHS5, hits give low values 0.715 | locus YLR342W, strain FKS1 (second series), hits give low values 0.601 | locus YLR418C, strain cdc73, hits give low values 0.456 | locus YML032C, strain rad52, hits give low values 0.795 | locus YML124C, strain tub3, hits give low values 0.914 | locus YMR223W, strain ubp8, hits give low values 0.805 | locus YMR263W, strain SAP30, hits give low values 0.768 | locus YMR307W, strain GAS1, hits give low values 0.59 | locus YNL067W, strain RPL9B, hits give low values 0.721 | locus YNL233W, strain BNI4, hits give low values 0.67 | locus YNL250W, strain rad50, hits give low values 0.887 | locus YNL271C, strain bni1, hits give low values 0.855 | locus YNL298W, strain CLA4, hits give low values 0.802 | locus YNL307C, strain MCK1, hits give low values 0.513 | locus YNR052C, strain pop2, hits give low values 0.855 | locus YOL147C, strain pex11, hits give low values 0.824 | locus YOR061W, strain CKA2, hits give low values 0.885 | locus YOR069W, strain VPS5, hits give low values 0.807 | locus YOR136W, strain idh2, hits give low values 0.899 | locus YOR144C, strain elg1, hits give low values 0.918 | locus YOR184W, strain ser1, hits give low values 0.666 | locus YPR119W, strain clb2, hits give low values 0.924 | locus YPR163C, strain tif3, hits give low values 0.682 | locus YPR167C, strain met16, hits give low values 0.809 | strain wtn01, hits give low values 0.789
inactive: locus YBR229C, strain ROT2, hits give low values 0.97 | locus YDR150W, strain NUM1, hits give low values 0.954 | locus YDR388W, hits give low values 0.966 | locus YER167W, strain BCK2, hits give low values 0.94 | locus YHR094C, strain hxt1, hits give low values 0.946 | locus YIL073C, strain SPO22, hits give low values 0.809 | locus YIL125W, strain kgd1, hits give low values 0.94 | locus YJL134W, strain LCB3, hits give low values 0.976 | locus YJL168C, strain set2, hits give low values 0.954 | locus YKL068W, hits give low values 0.954 | locus YLR102C, strain apc9, hits give low values 0.942 | locus YLR268W, strain sec22, hits give low values 0.909 | locus YLR371W, strain rom2, hits give low values 0.949 | locus YML016C, strain PPZ1, hits give low values 0.924 | locus YMR078C, strain ctf18, hits give low values 0.938 | locus YOL012C, strain htz1 1.06 | locus YOR316C, strain cot1, hits give low values 0.949 | locus YPR141C, strain kar3, hits give low values 0.95
